Data: the supplement of paper PMC13380429

tested on: Vero E6 infected with SARS-CoV-2; assay: inhibition of SARS-CoV-2 cytopathic effect; higher = more antiviral protection, active = above 15; conditions: 100 nM; 48 h

Row | SMILES | inhibition of SARS-CoV-2 cytopathic effect
1 | NC[C@H](O)c1ccc(O)c(O)c1 [norepinephrine] | -2.09% (inactive)
2 | C1CCN2C[C@@H]3C[C@@H](CN4CCCC[C@@H]34)[C@H]2C1 [sparteine-sulfate] | 3.05% (inactive)
3 | COc1ccc2c3c1O[C@H]1C[C@@H](O)C=C[C@@]31CCN(C)C2 [galantamine] | 2.16% (inactive)
4 | c1ccc(CC2=NCCN2)cc1 [tolazoline] | 1.33% (inactive)
5 | CC(C)(C)OC(=O)N[C@H]1CCCCC/C=C\[C@@H]2C[C@@]2(C(=O)NS(=O)(=O)C2CC2)NC(=O)[C@@H]2C[C@@H](OC(=O)N3Cc4cccc(F)c4C3)CN2C1=O [danoprevir] | 1.06% (inactive)
6 | CN(C)CCN1C(=O)c2cccc3cc(NC(N)=O)cc(c23)C1=O [unbs-5162] | 2.53% (inactive)
7 | CC(C)(COP(=O)(O)OP(=O)(O)OC[C@H]1O[C@@H](n2cnc3c(N)ncnc32)[C@H](O)[C@@H]1OP(=O)(O)O)[C@@H](O)C(=O)NCCC(=O)NCCS [coenzyme-A] | 2.41% (inactive)

same assay, conditions: 833.33 nM; 48 h

Row | SMILES | inhibition of SARS-CoV-2 cytopathic effect
8 | CC(C)n1nc(C#Cc2ccccc2)c2c(N)ncnc21 | 0.67% (inactive)
9 | Nc1ccc([As](=O)(O)O)cc1 [arsanilic-acid] | -2.25% (inactive)
10 | Nc1ccc(C(=O)NCC(=O)O)cc1 [4-aminohippuric-acid] | 0.71% (inactive)
11 | CC(C)[C@@H](C(=O)Nc1nccs1)c1ccc(Cl)cc1 | 1.87% (inactive)
12 | NC(=O)[C@H]1CCS[C@@H]2C[C@]3(CCCN3C(=O)Cc3ccc(NC(=O)COc4ccc(Cl)cc4Cl)cc3)C(=O)N12 | 0.74% (inactive)
13 | CN1CCC(Nc2ncc3ncnc(Nc4ccc(F)c(Cl)c4)c3n2)CC1 | -7.55% (inactive)
14 | CCCCc1nc(Cl)c(CO)n1Cc1ccc(-c2ccccc2-c2nnn[nH]2)cc1 [losartan] | -2.88% (inactive)
15 | O=C(O)Cc1cccc(OCCCN(Cc2cccc(C(F)(F)F)c2Cl)CC(c2ccccc2)c2ccccc2)c1 | 0.38% (inactive)
16 | CC(C)C[C@H](NC(=O)CNC(=O)c1cc(Cl)ccc1Cl)B(O)O [ixazomib] | -11% (inactive)
17 | C[C@@H](C(=O)O)c1ccc(-c2ccccc2)c(F)c1 (racemic) [flurbiprofen-(+/-)] | 1.32% (inactive)
18 | CC(=O)SC[C@@H](C)C(=O)N1CCC[C@H]1C(=O)N[C@@H](Cc1ccccc1)C(=O)O [alacepril] | -1.33% (inactive)
19 | N[C@@H](C(=O)N[C@@H]1C(=O)N2C(C(=O)O)=C(Cl)CS[C@H]12)c1ccccc1 [cefaclor] | -1.09% (inactive)
20 | CC1(C)Cc2c(-c3ccccc3)c(-c3ccc(Cl)cc3)c(CC(=O)O)n2C1 [licofelone] | 3.45% (inactive)
21 | Oc1ccc(C2CNCCc3c2cc(O)c(O)c3Cl)cc1 (configuration not stated) [fenoldopam] | 0.98% (inactive)
22 | FC(F)(F)c1cccc(-c2noc(-c3cc(-c4ccccc4)c(C(F)(F)F)s3)n2)c1 | 1.01% (inactive)
23 | CC[C@@H](c1ccc(F)c(F)c1)n1c(C(=O)OC)c(-c2ccno2)[nH]c1=S | 1.19% (inactive)
24 | CC1(C)S[C@@H]2[C@H](NC(=O)Cc3ccccc3)C(=O)N2[C@H]1C(=O)O [benzylpenicillin] | -1% (inactive)
25 | Nc1ccc(S(=O)(=O)Nc2ccc(Cl)nn2)cc1 [sulfachlorpyridazine] | -1.32% (inactive)
26 | O=C(/C=C/c1ccc(O)c(O)c1)c1ccc(O)cc1O [butein] | 2.97% (inactive)
27 | CC(C(=O)O)c1ccc(CC2CCCC2=O)cc1 (configuration not stated) [loxoprofen] | 0.82% (inactive)
28 | Cc1cc(O)c(C(=O)N[C@@H](C(=O)N[C@@H]2C(=O)N3C(C(=O)O)=C(CSc4nnnn4C)CS[C@H]23)c2ccc(O)cc2)cn1 [cefpiramide] | 2.35% (inactive)
29 | CCCCNC(=O)[C@@H]1Cc2ccccc2N1C(=O)[C@@H](N)CC [butabindide] | 1.68% (inactive)
30 | C=CCN1CCCC1CNC(=O)c1cc2nn[nH]c2cc1OC (configuration not stated) [alizapride] | -1.24% (inactive)
31 | O=Nc1c(-c2c(O)[nH]c3cc(Br)ccc23)[nH]c2ccccc12 [GSK-3-inhibitor-IX] | 13.8% (inactive)
32 | Cc1onc(-c2ccccc2)c1C(=O)N[C@@H]1C(=O)N2[C@@H]1SC(C)(C)[C@@H]2C(=O)O [oxacillin] | 3.32% (inactive)
